Reference: PubChem BioAssay (NCATS)
Inconclusive results are not listed. Active and inactive are the calls of the source. Unless noted, calls come from the whole dose curve.

Key:
[1] = target: Bile acid receptor (Homo sapiens) (UniProt Q96RI1); assay: qHTS assay for small molecule agonists of farnesoid X receptor signaling (AID 588527); settings: HEK293T FXR-UAS-bla, beta-lactamase ratio, 16 h; activation: stronger effect = higher value;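 note: series mostly up to about 77 µM; 0% = vehicle basal and 100% = reference agonist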
In short: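 FXR-UAS-bla HEK293T cells (10% dialyzed FBS) preincubated 5-7 h at 37 C, then compounds at up to 92 uM for 16 h at 37 C. CCF4 beta-lactamase read-out after 2 h RT. Normalized to chenodeoxycholic acid (100 uM) and DMSO; Hill fit gave EC50 and efficacy.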

[2] = target: Peroxisome proliferator-activated receptor delta (Homo sapiens) (UniProt Q03181); assay: qHTS assay for small molecule agonists of peroxisome proliferator-activated receptor delta signaling (AID 588534);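 note: 0% = DMSO basal wells and 100% = positive control agonist at 10 µM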
In short: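 Cell-based beta-lactamase reporter assay run in agonist mode: cells seeded and incubated 5 hrs at 37 C, compounds added and incubated 18 hrs at 37 C. CCF4 dye fluorescence read after 2 hrs at RT; EC50 and efficacy from Hill fits.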

[3] = qHTS for Inhibitors of the Functional Ribonucleoprotein Complex (vRNP) of Lassa (LASV) Arenavirus: LASV Primary Screen - GLuc reporter signal (AID 1347082; calls by dose curve; tested in HEK293 reporter line; note: series mostly up to about 57 µM; % is set by controls: 0 for no effect and ±100 for the full control effect; nearly all actives have a fitted effect of over 60% in size)
[4] = qHTS for Inhibitors of the Functional Ribonucleoprotein Complex (vRNP) of Lassa (LASV) Arenavirus: Viability assay - alamar blue signal for LASV Primary Screen (AID 1347083; calls by dose curve; tested in HEK293 reporter line; note: series mostly up to about 57 µM; % is set by controls: 0 for no effect and ±100 for the full control effect; nearly all actives have a fitted effect of over 80% in size)
[5] = qHTS for Inhibitors of the Functional Ribonucleoprotein Complex (vRNP) of Lymphocytic Choriomeningitis Arenaviruses (LCMV): Viability assay - alamar blue signal for LCMV Primary Screen (AID 1347085; calls by dose curve; tested in HEK293 reporter line; note: series mostly up to about 57 µM; % is set by controls: 0 for no effect and ±100 for the full control effect; nearly all actives have a fitted effect of over 80% in size)
[6] = target: Nucleoprotein (Lymphocytic choriomeningitis virus (strain Armstrong)) (UniProt P09992); assay: qHTS for Inhibitors of the Functional Ribonucleoprotein Complex (vRNP) of Lymphocytic Choriomeningitis Arenaviruses (LCMV): LCMV Primary Screen - GLuc reporter signal (AID 1347086); note: series mostly up to about 57 µM; % is set by controls: 0 for no effect and ±100 for the full control effect; nearly all actives have a fitted effect of over 70% in size
[7] = target: Androgen receptor (Homo sapiens) (UniProt P10275); assay: qHTS assay for small molecule agonists of androgen receptor signaling (AID 588515; active = well fitted curve in the direction sought with a large enough effect in the signal ratio, with a control signal flat; the % refers to the signal ratio; note: % is set by controls: 0 for no effect and ±100 for the full control effect); settings: AR-UAS-bla HEK293, beta-lactamase ratio, agonist 16 h; stronger effect = higher value
In short: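 EC50 and efficacy came from Hill fits of titrations (up to 92 uM) normalized to 30 nM R1881 as 100% and DMSO as 0%. Compound exposure was 16 h at 37 C on AR-UAS-bla HEK293 cells, with a 405/460/530 nm CCF4 fluorescence read.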

[8] = target: Androgen receptor (Homo sapiens) (UniProt P10275); assay: qHTS assay for small molecule antagonists of androgen receptor signaling (AID 588516; active = well fitted curve in the direction sought with a large enough effect in the signal ratio, with a control signal flat, not every such curve was filed as active; the % refers to the signal ratio; note: % is set by controls: 0 for no effect and ±100 for the full control effect)
In short: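 Cells were plated and incubated 5 h, compounds added in titration, then R1881 (10 nM final) as agonist. After 16 h at 37 C, CCF4 substrate was loaded for 2 h at room temperature and fluorescence measured.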

[9] = target: Bile acid receptor (Homo sapiens) (UniProt Q96RI1); assay: qHTS assay for small molecule antagonists of farnesoid X receptor signaling (AID 588526); note: % is set by controls: 0 for no effect and ±100 for the full control effect
In short: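 Concentration-response titrations were fitted to the Hill equation for half-maximal inhibition and maximal response, with data normalised to 50 uM chenodeoxycholic acid and DMSO control wells. Cells: FXR-UAS-bla HEK293T, dialyzed FBS.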

[10] = qHTS assay for small molecule antagonists of peroxisome proliferator-activated receptor delta signaling (AID 588535; active = well fitted inhibition curve with a large enough effect in the signal ratio, with a control signal flat, not every such curve was filed as active; the % refers to the signal ratio;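 for max response: cells co-treated with a PPAR-delta agonist as stimulator during compound exposure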); settings: HEK293T PPARd-UAS-bla, beta-lactamase FRET ratio, 18 h; 460 nm channel
In short: (§1)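 GeneBLAzer PPAR-delta-UAS-bla HEK293T cells in medium with 2% charcoal/dextran FBS were preincubated 5 hrs at 37 C, then given compounds, incubated 18 hrs at 37 C, and read by CCF4 beta-lactamase fluorescence; IC50 from Hill fits.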

[11] = target: Peroxisome proliferator-activated receptor delta (Homo sapiens) (UniProt Q03181); assay: as above
In short: as §1

[12] = target: Peroxisome proliferator-activated receptor gamma (Homo sapiens) (UniProt P37231); assay: qHTS assay for small molecule agonists of peroxisome proliferator-activated receptor gamma signaling (AID 588536; active = well fitted curve in the direction sought with a large enough effect in the signal ratio, with a control signal flat, not every such curve was filed as active; the % refers to the signal ratio;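 note: 0% = DMSO basal wells and 100% = rosiglitazone at 2 µM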)
In short: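 GeneBLAzer PPAR-gamma-UAS-bla HEK293 cells in 1% charcoal/dextran-treated FBS medium were treated 16 h at 37 C with compounds. Beta-lactamase activity was read by CCF4 ratio (460/530 nm). Response was normalized to 2 uM rosiglitazone (100%) and DMSO, then Hill-fitted for EC50 and efficacy.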

[13] = target: Vitamin D3 receptor (Homo sapiens) (UniProt P11473); assay: qHTS assay for small molecule antagonists of vitamin D receptor signaling (AID 588541);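 note: receptor activated by calcitriol during compound treatment; series mostly up to about 77 µM; % is set by controls: 0 for no effect and ±100 for the full control effect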
In short: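 VDR-UAS-bla HEK293T cells (2000/well, 2% charcoal-stripped FBS) were treated with titrated compounds plus 1-alpha,25-dihydroxyvitamin D3 (50 nM or 3 nM final) for 16 h at 37 C. CCF4 beta-lactamase fluorescence was read; Hill fits gave IC50.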

[14] = qHTS assay for small molecule agonists of retinoid X receptor alpha signaling (AID 588544); settings: HEK293T RXRa-UAS-bla, beta-lactamase reporter, 18 h; 530 nm emission;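 for activation: 0% = DMSO basal wells and 100% = reference agonist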
[15] = target: Retinoic acid receptor RXR-alpha (Homo sapiens) (UniProt P19793); assay: as above
[16] = target: Thyroid hormone receptor beta (Homo sapiens) (UniProt P10828); assay: qHTS assay for small molecule agonists of thyroid hormone receptor beta signaling (AID 588545)
In short: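 Cells (2500/well) were seeded, incubated 4 hrs at 37 C, dosed with a compound series, incubated 18 hrs, loaded with CCF4 dye for 2 hrs at RT, then read for fluorescence. Data were scaled between DMSO (0%) and 10 nM T3 (100%).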

[17] = qHTS assay for small molecule antagonists of retinoid X receptor alpha signaling (AID 588546; active = well fitted inhibition curve with a large enough effect in the signal ratio, with a control signal flat, not every such curve was filed as active; the % refers to the signal ratio); settings: HEK293T RXRa-UAS-bla, beta-lactamase ratio, antagonist mode; measured here: W530 green channel, cytotoxicity proxy
In short: (§2)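 Beta-lactamase reporter inhibition, read as CCF4 fluorescence ratio (ex 405, em 460/530 nm) after 2 h at RT. HEK293T UAS-bla cells, 2500/well, were stimulated with 9-cis-RA at 500 or 100 nM final alongside test compound for 18 h at 37 C.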

[18] = target: Retinoic acid receptor RXR-alpha (Homo sapiens) (UniProt P19793); assay: as above; settings: HEK293T RXRa-UAS-bla, beta-lactamase ratio, antagonist mode
In short: as §2

[19] = target: Thyroid hormone receptor beta (Homo sapiens) (UniProt P10828); assay: qHTS assay for small molecule antagonists of thyroid hormone receptor beta signaling (AID 588547; active = well fitted inhibition curve with a large enough effect in the signal ratio, with a control signal flat, not every such curve was filed as active; the % refers to the signal ratio); settings: TR-UAS-bla HEK293, beta-lactamase ratio, antagonist mode, 18 h
In short: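 TR-UAS-bla GripTite HEK293 cells in 2% charcoal/dextran FBS medium were preincubated 4 h at 37 C, given compound (0.59 nM to 92 uM) plus 0.4 nM T3 (final) for 18 h, then CCF4 for 2 h at RT; Hill fit gave IC50.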

[20] = qHTS assay for environmental chemicals that activate the Aryl hydrocarbon Receptor (AhR) signaling pathway (AID 651777; active = well fitted curve in the direction sought with a large enough effect; an effect the other way counts as inactive or inconclusive; note: % of control where 0% means no effect; nearly all actives have a fitted effect of over 15% in size); settings: 1A2-DRE human hepatoma cells, luciferase, 24 h; activation: stronger effect = higher value
In short: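 Human hepatoma 1A2-DRE cells, stably carrying a dioxin response element and CYP1A2 promoter driving luciferase, were exposed to compounds for 24 hr at 37 C and 5% CO2. Luciferase signal was then read after 30 min One-Glo at room temperature.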

[21] = target: Peroxisome proliferator-activated receptor alpha (Homo sapiens) (UniProt Q07869); assay: qHTS assay for small molecule agonists of the peroxisome proliferator-activated receptor alpha (PPARalpha) signaling pathway (AID 651778; active = well fitted curve in the direction sought with a large enough effect; an effect the other way counts as inactive or inconclusive; note: % of control where 0% means no effect); settings: PathHunter PPARalpha complementation, chemiluminescence, 6 h; stronger effect = higher value
In short: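 Cells plated at 2,000/well and held overnight at 37 C, 5% CO2, then compound added by pin tool for 6 hr; after PathHunter detection reagent and 60 min at room temperature, chemiluminescence from enzyme complementation was read.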

[22] = qHTS assay for small molecule agonists of the antioxidant response element (ARE) signaling pathway measured by Nrf2-dependant transcriptional activity (AID 720636; active = well fitted curve in the direction sought with a large enough effect in the repeat runs; an effect the other way counts as inactive or inconclusive; note: % of control where 0% means no effect)
In short: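 ARE-luc HepG2 cells carrying an Nrf2-responsive luciferase reporter were plated in medium with 1% dialyzed FBS, left 6 hr at 37 C to attach, then exposed to compound for 16 hr. Luciferase luminescence was read after ONE-Glo addition.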

[23] = qHTS assay for small molecule agonists of the antioxidant response element (ARE) signaling pathway measured by Nrf2-dependant transcriptional activity - cell viability counter screen (AID 720653; active = well fitted curve in the direction sought with a large enough effect in the repeat runs; an effect the other way counts as inactive or inconclusive; note: % is set by controls: 0 for no effect and ±100 for the full control effect); settings: ARE-bla HepG2 viability, CellTiter-Glo ATP luminescence, 16 h; max response: stronger effect = lower value
In short: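 ARE-bla HepG2 cells (2,000/well) rested 5 hrs at 37C/5% CO2, then exposed to compounds in DMSO for 16 hrs. Viability was read in the same wells as intracellular ATP by luminescence, 30 min at room temperature after reagent addition.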

[24] = qHTS assay for cell viability of HEK293 cells (AID 743288; active = well fitted curve in the direction sought with a large enough effect; an effect the other way counts as inactive or inconclusive; note: % is set by controls: 0 for no effect and ±100 for the full control effect; nearly all actives have a fitted effect of over 50% in size); settings: ATP luminescence (CellTiter-Glo), 18 h; max response: stronger effect = lower value
In short: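 HEK293 parental, 2,000 cells/well; ≥5 h pre-incubation 37 C; pintool compound addition; 18 h, 37 C; CellTiter-Glo 30 min RT; luminescence read.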

[25] = qHTS assay for cell viability of the p53RE-bla HCT-116 cell line (AID 743292; active = well fitted curve in the direction sought with a large enough effect; an effect the other way counts as inactive or inconclusive; note: % is set by controls: 0 for no effect and ±100 for the full control effect; nearly all actives have a fitted effect of over 55% in size)
In short: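 CellSensor p53RE-bla HCT-116 cells, 4,000/well, preincubated 5 h at 37 C, then exposed to compounds in DMSO for 16 h at 37 C. Viability read as CellTiter-Glo luminescence (intracellular ATP) after 30 min at room temperature.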

[26] = target: Nuclear receptor subfamily 1 group I member 2 (Rattus norvegicus) (UniProt Q9R1A7); assay: qHTS assay for small molecule activators of the rat pregnane X receptor (rPXR) signaling pathway (AID 651751; call rule not given here; note: 0% is about no effect); settings: rPXR reporter cells, luciferase (One-Glo), 24 h
[27] = qHTS assay for small molecule activators of the human pregnane X receptor (PXR) signaling pathway (AID 720659; call rule not given here; note: 0% is about no effect)
[28] = target: Alpha-galactosidase (Coffea arabica) (UniProt Q42656); assay: Counterscreen for Glucocerebrosidase Inhibitors: qHTS Assay for Coffee Bean alpha-Galactosidase at pH 4.5 (AID 957; active = well fitted curve in the direction sought with a large enough effect; an effect the other way counts as inactive or inconclusive;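 note: series mostly up to about 77 µM; plate controls were enzyme alone for no effect and no enzyme for full effect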)
In short: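 Green coffee bean enzyme (2 nM final) was incubated with compounds (0.7 nM to 77 uM) and 4-methylumbelliferyl alpha-D-galactopyranoside (80 uM final) in 50 mM citric acid, 0.005% Tween-20, pH 4.5, 20 min at room temperature; AC50 from Hill fits.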

[29] = target: Alpha-galactosidase (Coffea arabica) (UniProt Q42656); assay: Counterscreen for Glucocerebrosidase Inhibitors: qHTS Assay for Coffee Bean alpha-Galactosidase at pH 5.9 (AID 998; active = well fitted curve in the direction sought with a large enough effect; an effect the other way counts as inactive or inconclusive;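 note: plate controls were uninhibited enzyme for no effect and no-enzyme basal signal for full effect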)
In short: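 Green coffee bean enzyme (2 nM final) was incubated with compounds (0.7 nM–77 uM) and 4-methylumbelliferyl alpha-D-galactopyranoside (80 uM) in citrate buffer pH 5.9, 20 min at room temperature. High-pH stop; fluorescence 365/440 nm; AC50 from Hill fits.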

[30] = Inducers of the Endoplasmic Reticulum Stress Response (ERSR) in human glioma: Validation (AID 504836; active = well fitted curve in the direction sought with a large enough effect; an effect the other way counts as inactive or inconclusive; note: 0% is about no effect)
In short: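 Stably transfected U87-MG human glioma cells carrying a GRP78-based luminescent sensor were seeded at 1000 cells/well, pin-dosed with compounds and incubated 16 h. Luciferase reagent was then added, and end-point luminescence was read after 10 min at room temperature.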

Nucleoprotein (Lymphocytic choriomeningitis virus (strain Armstrong)), sequence (P09992 whole entry, looked up): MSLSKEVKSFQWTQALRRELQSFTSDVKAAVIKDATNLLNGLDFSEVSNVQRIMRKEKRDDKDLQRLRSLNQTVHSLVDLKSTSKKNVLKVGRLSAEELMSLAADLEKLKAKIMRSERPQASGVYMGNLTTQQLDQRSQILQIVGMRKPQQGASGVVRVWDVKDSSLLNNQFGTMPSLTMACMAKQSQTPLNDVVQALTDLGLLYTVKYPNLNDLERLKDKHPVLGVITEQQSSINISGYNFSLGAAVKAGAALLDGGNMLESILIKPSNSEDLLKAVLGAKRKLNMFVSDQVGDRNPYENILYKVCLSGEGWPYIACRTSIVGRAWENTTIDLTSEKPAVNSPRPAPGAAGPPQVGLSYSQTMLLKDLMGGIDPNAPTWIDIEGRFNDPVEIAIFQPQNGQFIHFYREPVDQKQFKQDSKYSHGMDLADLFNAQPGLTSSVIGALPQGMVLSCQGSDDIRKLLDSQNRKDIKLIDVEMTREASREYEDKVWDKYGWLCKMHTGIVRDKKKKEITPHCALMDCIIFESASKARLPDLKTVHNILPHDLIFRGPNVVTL
Bile acid receptor (Homo sapiens), sequence (Q96RI1 whole entry, looked up): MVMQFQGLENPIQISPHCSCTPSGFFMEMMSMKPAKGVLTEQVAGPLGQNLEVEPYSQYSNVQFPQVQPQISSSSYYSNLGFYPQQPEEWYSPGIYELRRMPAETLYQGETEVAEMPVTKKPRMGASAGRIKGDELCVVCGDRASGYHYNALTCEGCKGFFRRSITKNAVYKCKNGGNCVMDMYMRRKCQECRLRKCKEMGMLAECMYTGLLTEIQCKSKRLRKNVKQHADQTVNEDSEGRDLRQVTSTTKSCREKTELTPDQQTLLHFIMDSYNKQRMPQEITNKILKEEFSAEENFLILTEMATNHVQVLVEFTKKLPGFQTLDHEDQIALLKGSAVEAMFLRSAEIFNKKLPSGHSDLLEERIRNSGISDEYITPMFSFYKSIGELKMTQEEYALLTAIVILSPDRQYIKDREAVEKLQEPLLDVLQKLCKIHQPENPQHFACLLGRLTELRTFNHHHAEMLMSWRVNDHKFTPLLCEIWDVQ
Peroxisome proliferator-activated receptor delta (Homo sapiens), sequence (Q03181 whole entry, looked up): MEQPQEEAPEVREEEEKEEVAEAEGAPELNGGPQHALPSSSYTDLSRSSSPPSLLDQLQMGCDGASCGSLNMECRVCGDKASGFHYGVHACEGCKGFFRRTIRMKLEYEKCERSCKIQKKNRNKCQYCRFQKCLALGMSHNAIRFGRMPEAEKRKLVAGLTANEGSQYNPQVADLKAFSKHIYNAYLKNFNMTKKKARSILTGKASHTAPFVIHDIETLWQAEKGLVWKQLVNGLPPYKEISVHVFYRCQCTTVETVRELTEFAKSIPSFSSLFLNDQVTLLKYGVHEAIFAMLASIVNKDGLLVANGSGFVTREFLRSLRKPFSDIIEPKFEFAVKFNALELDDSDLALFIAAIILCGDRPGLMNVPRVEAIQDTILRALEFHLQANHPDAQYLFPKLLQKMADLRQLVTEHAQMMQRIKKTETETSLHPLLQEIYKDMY
Androgen receptor (Homo sapiens), sequence (P10275 whole entry, looked up): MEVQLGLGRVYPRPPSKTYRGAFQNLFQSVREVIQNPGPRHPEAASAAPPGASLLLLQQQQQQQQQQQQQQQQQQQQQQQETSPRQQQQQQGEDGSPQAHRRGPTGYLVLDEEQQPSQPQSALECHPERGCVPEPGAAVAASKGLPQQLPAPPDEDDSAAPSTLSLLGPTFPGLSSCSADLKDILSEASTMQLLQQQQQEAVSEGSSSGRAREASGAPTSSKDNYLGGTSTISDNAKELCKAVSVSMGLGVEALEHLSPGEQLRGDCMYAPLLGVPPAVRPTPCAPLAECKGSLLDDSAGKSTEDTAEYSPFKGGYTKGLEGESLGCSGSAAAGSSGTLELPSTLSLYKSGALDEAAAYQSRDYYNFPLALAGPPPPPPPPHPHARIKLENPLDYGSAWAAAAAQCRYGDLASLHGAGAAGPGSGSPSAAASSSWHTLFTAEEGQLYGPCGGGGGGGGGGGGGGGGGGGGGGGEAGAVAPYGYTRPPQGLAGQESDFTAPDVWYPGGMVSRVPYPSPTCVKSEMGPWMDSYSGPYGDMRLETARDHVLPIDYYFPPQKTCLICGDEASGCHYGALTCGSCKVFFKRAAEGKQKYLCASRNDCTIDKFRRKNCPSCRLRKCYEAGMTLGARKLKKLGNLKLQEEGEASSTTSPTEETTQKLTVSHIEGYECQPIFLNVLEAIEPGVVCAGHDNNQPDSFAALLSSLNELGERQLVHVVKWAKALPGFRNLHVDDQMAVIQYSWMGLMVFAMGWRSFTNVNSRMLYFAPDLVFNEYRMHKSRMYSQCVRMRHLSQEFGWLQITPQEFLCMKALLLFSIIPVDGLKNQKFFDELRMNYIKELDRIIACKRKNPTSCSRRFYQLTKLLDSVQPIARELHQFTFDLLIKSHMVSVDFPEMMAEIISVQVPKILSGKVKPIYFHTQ
Retinoic acid receptor RXR-alpha (Homo sapiens), sequence (P19793 whole entry, looked up): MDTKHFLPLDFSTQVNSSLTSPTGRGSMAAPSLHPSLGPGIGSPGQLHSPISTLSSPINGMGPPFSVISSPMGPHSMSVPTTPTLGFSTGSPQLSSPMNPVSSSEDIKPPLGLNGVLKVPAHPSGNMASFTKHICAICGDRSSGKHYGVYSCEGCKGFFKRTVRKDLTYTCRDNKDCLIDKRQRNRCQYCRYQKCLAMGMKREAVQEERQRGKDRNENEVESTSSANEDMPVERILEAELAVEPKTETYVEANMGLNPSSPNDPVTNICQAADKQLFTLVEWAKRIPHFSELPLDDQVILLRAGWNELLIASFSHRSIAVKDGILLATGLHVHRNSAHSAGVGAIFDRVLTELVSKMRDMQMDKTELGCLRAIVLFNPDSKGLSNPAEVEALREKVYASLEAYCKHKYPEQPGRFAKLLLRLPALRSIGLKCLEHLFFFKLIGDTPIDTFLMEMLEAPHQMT
Alpha-galactosidase (Coffea arabica), sequence (Q42656 whole entry, looked up): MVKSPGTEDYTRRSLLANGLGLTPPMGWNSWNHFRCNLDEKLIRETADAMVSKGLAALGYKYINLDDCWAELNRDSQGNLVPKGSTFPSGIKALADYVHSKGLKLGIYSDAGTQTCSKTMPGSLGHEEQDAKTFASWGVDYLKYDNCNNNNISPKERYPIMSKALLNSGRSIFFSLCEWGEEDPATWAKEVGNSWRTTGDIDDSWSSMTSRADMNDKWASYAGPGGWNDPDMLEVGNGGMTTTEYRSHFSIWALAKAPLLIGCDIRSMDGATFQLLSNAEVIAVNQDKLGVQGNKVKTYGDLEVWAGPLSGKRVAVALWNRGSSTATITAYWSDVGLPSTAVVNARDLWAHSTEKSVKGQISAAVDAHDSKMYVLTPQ
Thyroid hormone receptor beta (Homo sapiens), sequence (P10828 whole entry, looked up): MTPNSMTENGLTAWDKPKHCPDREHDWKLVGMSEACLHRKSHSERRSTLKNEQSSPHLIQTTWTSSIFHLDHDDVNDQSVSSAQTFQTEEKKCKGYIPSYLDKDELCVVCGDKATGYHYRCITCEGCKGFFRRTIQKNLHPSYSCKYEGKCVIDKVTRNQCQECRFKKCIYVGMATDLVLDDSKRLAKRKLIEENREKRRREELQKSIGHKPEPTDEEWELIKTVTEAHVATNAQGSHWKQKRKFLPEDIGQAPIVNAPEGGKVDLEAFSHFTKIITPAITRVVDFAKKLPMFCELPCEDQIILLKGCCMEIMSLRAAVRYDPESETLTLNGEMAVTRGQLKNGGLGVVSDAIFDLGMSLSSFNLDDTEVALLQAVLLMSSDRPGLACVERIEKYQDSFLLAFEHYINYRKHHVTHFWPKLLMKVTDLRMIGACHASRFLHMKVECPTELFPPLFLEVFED
Peroxisome proliferator-activated receptor alpha (Homo sapiens), sequence (Q07869 whole entry, looked up): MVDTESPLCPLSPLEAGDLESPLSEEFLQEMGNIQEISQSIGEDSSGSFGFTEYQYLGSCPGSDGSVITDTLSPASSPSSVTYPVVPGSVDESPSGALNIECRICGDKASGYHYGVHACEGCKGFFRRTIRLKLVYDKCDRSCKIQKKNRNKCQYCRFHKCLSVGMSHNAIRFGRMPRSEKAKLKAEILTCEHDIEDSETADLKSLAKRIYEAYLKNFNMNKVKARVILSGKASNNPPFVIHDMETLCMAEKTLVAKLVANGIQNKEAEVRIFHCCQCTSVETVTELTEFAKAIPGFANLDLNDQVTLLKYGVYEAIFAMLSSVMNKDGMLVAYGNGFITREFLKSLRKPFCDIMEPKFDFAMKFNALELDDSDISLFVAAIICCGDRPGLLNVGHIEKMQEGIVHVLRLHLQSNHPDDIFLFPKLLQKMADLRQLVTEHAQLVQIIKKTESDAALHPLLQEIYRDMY
Vitamin D3 receptor (Homo sapiens), sequence (P11473 whole entry, looked up): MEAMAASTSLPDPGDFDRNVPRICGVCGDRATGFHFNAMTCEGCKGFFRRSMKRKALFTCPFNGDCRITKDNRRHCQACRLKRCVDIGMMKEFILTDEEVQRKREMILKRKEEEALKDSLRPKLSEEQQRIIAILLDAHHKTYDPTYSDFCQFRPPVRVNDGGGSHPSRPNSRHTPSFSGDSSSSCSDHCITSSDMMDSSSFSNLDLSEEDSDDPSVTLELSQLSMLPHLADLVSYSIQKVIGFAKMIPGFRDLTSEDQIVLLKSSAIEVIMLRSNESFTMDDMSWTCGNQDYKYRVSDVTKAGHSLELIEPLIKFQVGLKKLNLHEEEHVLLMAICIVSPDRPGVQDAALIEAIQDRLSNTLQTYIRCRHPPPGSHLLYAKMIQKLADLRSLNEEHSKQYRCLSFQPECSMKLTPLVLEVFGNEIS

CCCCC(CC)CO (configuration not stated)
inactive: activation [1] -0.465% | Potency [2] | Potency [3] | Potency [4] | Potency [5] | Potency [6]

CCCCCCC(=O)O
inactive: activation [1] -0.812% | Potency [2] | Potency [3] | Potency [4] | Potency [5] | Potency [6]

CS(C)=O
inactive: activation [1] -2.1% | Potency [2] | Potency [3] | Potency [4] | Potency [5] | Potency [6]

Cc1ccc(C)c2ccccc12
inactive: activation [7] 26.3% | outcome [8] | Potency [9] | activation [1] -1.23% | Potency [2] | outcome [11] | outcome [12] | outcome [13] | outcome [15] | Potency [16] | max response [18] 3.54% | activity change % (negative = inhibition) [19] -0.662% | activation [20] 1.38% | max response [21] -1.64% | Potency [22] | max response [23] -14.6% | max response [24] -1.65% | outcome [25] | Potency [3] | Potency [4] | Potency [5] | Potency [6] | max response [26] -3.33% | outcome [27]
-5.36%: max response [17]
-18.4%: max response [14]
22.6%: max response [10]

O=C(O)C1=CC(=C(c2ccc(O)c(C(=O)O)c2)c2ccc(O)c(C(=O)O)c2)C=CC1=O
inactive: outcome [28] | outcome [29] | outcome [30] | Potency [3] | Potency [4] | Potency [5] | Potency [6]
